Data on 39 compounds can be found in PubChem BioAssay (NCI).

The structures appear in SMILES notation. Where “and” joins values, the source holds several entries; their conditions need not be identical. Equal entries are not always repeated. About 83,000 compounds went through this panel and 20% of them were active in at least one assay; those are over-represented in the sample as a whole.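 Plates (96-well) were seeded with cells, treated with compound at one concentration, and incubated for 48 hours before percent growth was determined.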 Unmarked numbers belong to inactive results. Calls of active or inactive are those of the source. Rule for the calls: active = growth percent below 10; inactive = the rest.

The assay relates to HL-60(TB) leukemia. Briefly: NCI-60 one-dose screen, 48 h (100 = growth as untreated, 0 = no growth, -100 = all killed). As to conditions: 10 µM unless noted.
For the compound `CSc1ccc(SC2c3ccc(C)cc3Oc3nc(N)c(C#N)c(N)c32)cc1` (centres undefined), the growth was -52% (active). For `O=c1c2cc(F)ccc2sc2c(NCCCNCCO)nc3ccc(Cl)cc3c12`, the growth is 45.4%. Then `CC(C)(C)OC(=O)N1CCCN(CCNc2nccc(-c3c(-c4cccc(O)c4)nc4sccn34)n2)S1(=O)=O`, with 104%. On to `CCCCn1c(=O)c(C2CNC(=O)c3ccccc3N2)cc2ccccc21` (centres undefined), for which the growth was 96.7%. As to `CCc1c(C)c2cc3nc(NCc4ccccc4)oc3c(C)c2oc1=O`, the growth was 80.6%. For the compound `Nc1nc(N)c2cc(Sc3ccc(Cl)cc3)ccc2n1`, the growth is 27.5%. Next, `C=C1C(=O)O[C@H]2[C@H]1CC/C(COC(=O)NCCc1ccc(OC)cc1)=C\CC[C@@]1(C)O[C@@H]21`: -22% (active); `COc1c(B(O)O)cccc1-c1nc2ccc3[nH]ncc3c2c2c1CCC2`: 61.6%. Then `COc1cc(-c2nc3cc(Cl)c(Cl)cc3[nH]2)ccc1OCC(=O)N=Nc1c(O)[nH]c2ccc([N+](=O)[O-])cc12`, with 94.9%. Take `CC(CCc1ccc(Cl)c(Cl)c1)NCc1ccc(C(C)(C)C)cc1` (centres undefined): the growth is 46.2%. Next, `COc1cc(C2NC(=O)c3ccccc3N2)ccc1OCCCCCOc1c(OC)cc(C2=NOC(c3cc(OC)c(OC)c(OC)c3)C2)cc1OC` (centres undefined): 68.3%; `Nc1cc(-c2cccc(OC(F)(F)F)c2)nc2ccc(N3CCCC3)cc12`: -35.5% (active) and -28.5% (active) and -11.6% (active); `CN1CCN(Cc2occc(=O)c2O)CCN(C)CCN(Cc2occc(=O)c2O)CC1`: 98.8% and 48.1%. Regarding `Nc1ccc(N=Nc2ccc(S(=O)(=O)O)cc2)cc1S(=O)(=O)O`, the growth was 98.5% and 146%.

Regarding `CCNc1ncnc2[nH]ncc12`, the growth was 95.7%. Consider `O=C(CCCCCCN1CC(=O)N2[C@H](c3cc(Br)cs3)c3[nH]c4ccccc4c3C[C@H]2C1=O)NO`, for which the growth is 4.98% (active). For the compound `OB1OCc2cc(/C=C/c3cccc(C(F)(F)F)c3)ccc21`, the growth was -6.49% (active). Then `Cn1c2c(Cl)c(Cl)ccc2c2ccn3c(=O)c4ccccc4nc3c21`, with 106%; and `O=C(Nc1ccc(OCc2nnc(-c3ccccc3)o2)c(F)c1)Nc1ccc(Cl)c(Cl)c1`, with 58.5%; and `COc1ccc(C2=NN(C(C)=O)C(c3cc(OC)c(OC)c(OC)c3)C2)cc1` (centres undefined), with 95.2%. Next, `CCN(CC)c1cc(C)c2cc(NC(=O)c3cccc(OC)c3)ccc2n1`: 84.7%; `O=C1CCN(Cc2ccccc2)C(=S)N1`: 86.8% and 113%; `CO/N=C(/C)c1ccc(NC(=O)CSc2nnc(-c3ccncc3)n2-c2ccccc2)cc1`: 86%. For `COc1ccccc1/C=C/C(=O)/C=C/c1ccccc1OC`, the growth was 15.1% and 18.7%. Turning to `N#CC1C(=O)c2ccccc2C1c1ccccc1` (centres undefined), the growth is 108% and 103%.

With `COc1cnc2c(c1)C(=O)c1c-2n(CCCNC(C)C)c(=O)c2cc(Cl)ccc12`, the growth was -69.1% (active). Then `COc1ccc(C(=O)Nc2ncc(Cc3cccc(Cl)c3)s2)cc1OC`, with 11.1%; and `COc1ccc(-c2nn(-c3ccccc3)cc2/C=C2\SC(=O)NC2=O)cc1`, with 88.2%; and `CCCCN(CCCC)CCCNc1c2c(nc3ccc(Cl)cc13)CCCC2`, with 89%.

Turning to `COc1ccc(S(=O)(=O)N2CCOCC2)cc1NC(=O)c1[nH]c(C)c2c1CCCCC2=O`, the growth was 99.6% and 15%. Regarding `Oc1ccc2ccccc2c1N=Nc1nccs1`, the growth was -44.3% (active). Then `O=C(Cn1ccc(=O)[nH]c1=O)c1ccc([N+](=O)[O-])o1`, with 87.1%; and `CCOC(=O)c1sc2ncnc(Nc3ccc(NC(=O)Nc4ccc(Cl)cc4)cc3)c2c1C`, with 91.4%. For `COc1cc(-c2nn(-c3cccc(NC(=O)c4ccccc4)c3)cc2-c2ccncc2)ccc1Cl`, the growth is -18.8% (active). As for `c1ncc2[nH]cnc2n1`, the growth was 54.2%. As to `Cn1cc(-c2csc(-c3c[nH]c4ccc(Br)cc34)n2)c2ccnc(Cl)c21`, the growth is 66.8%. On to `CCNC(=O)c1[nH]cc(-c2ccccc2)c1-c1cc(OC)c2c(c1OC)OCO2`, for which the growth is 94.7%. Next, `Cc1ccc(/C=C2\SC(=S)N(CC(=O)NCCCN3CCOCC3)C2=O)cc1`: 99.4%. Then `N/N=C(\C(=N\N)c1ccccc1)c1ccccc1`, with 84.7%.
